Measured values published in PubChem BioAssay (EPA / NIEHS).
Active and inactive are the calls of the source. The calls were made as follows: active = hit-call score of the fitted dose curve at least 0.9, where 1 is the maximum; inactive = score below 0.9.

The compounds below were run on Basic fibroblast growth factor (bFGF), FGF2 (gene 2247) (assay: BSK_MyoF_bFGF: BioMAP Diversity Plus: MyoF Assay for Basic fibroblast growth factor (bFGF) Biomarker Activity (AID 2284246)). Details: primary human lung fibroblasts.
Description: BSK_MyoF is a cell-based, multiplexed-readout assay that uses lung fibroblasts, a human […] primary cell, with measurements taken at 24 hours after chemical dosing in a microplate: 96-well plate.BSK_MyoF_bFGF is an assay component measured in the BSK_MyoF assay. It measures bFGF antibody related to regulation of gene expression using ELISA technology.Data from the assay component BSK_MyoF_bFGF was analyzed at the endpoint, BSK_MyoF_bFGF, in the positive analysis fitting direction relative to DMSO as the negative control and baseline of activity. Using a type of binding reporter, gain or loss-of-signal activity can be used to understand protein changes. To generalize the intended target to other relatable targets, this assay endpoint is annotated to the 'growth factor' intended target family, where the subfamily is 'basic fibroblast growth factor '.
The levels of cell surface (or secreted, indicated by the prefix "s") biomarker endpoints were measured by ELISA. Overt cytotoxicity to cells in confluent adherent cultures (all systems other than the BT system) was assessed by measuring total protein levels using sulforhodamine B (SRB) staining in parallel cultures at the time of biomarker measurements, indicated as SRB endpoints. For proliferation assays for adherent cell types, individual cell types are cultured at sub-confluence and relative cell numbers quantified by SRB staining at time points optimized for each system (48 h: 3C and CASM3C systems; 72 h: BT and HDF3CGF systems; 96 h: SAg system). SRB was performed by staining cells with 0.1% SRB after fixation with 10% TCA and reading wells at 560 nm.Viability and proliferation of PBMC (T cells) was quantified by Alamar Blue reduction for the SAg and BT systems. For PBMC viability (referred to as PBMC Cytotoxicity within the assay endpoint names), cells were plated (75,000/well in a 96-well plate) and then chemical samples added for 1 h before addition of activators, SEB and TSST-1 (20 ng/mL final concentration each). Cells were incubated for 90 h. Then, Alamar Blue (20 uL/well) (Invitrogen, Cat DAL1100) was added for 6 h, and the plates were read with a fluorescence microplate reader at 546/580 nm (excitation/emission). For PBMC proliferation, cells were plated and activated as above but incubated for only 16 h prior to addition of Alamar Blue. Plates were read after 6 h.

**Q.** For `CC(=O)c1c(C)c([N+](=O)[O-])c(C(C)(C)C)c([N+](=O)[O-])c1C`, which outcome is on record?
**A.** The outcome was “inactive”.

**Q.** How did the outcome turn out when `CSCCC=O` was run?
**A.** The outcome was “inactive”.

**Q.** How did the outcome turn out when `C[C@@H]1CCN(C(=O)[C@H](CCCN=C(N)N)NS(=O)(=O)c2cccc3c2NC[C@H](C)C3)[C@@H](C(=O)O)C1` was run?
**A.** Its outcome is “inactive”.

**Q.** For `CCCCOC(=O)CCCCCCCC(=O)OCCCC`, which outcome is on record?
**A.** Its outcome is “inactive”.

**Q.** How did the outcome turn out when `CC1(C)C2=CCCC(C)(C)[C@]23CC[C@H]1C3` was run?
**A.** The outcome was “inactive”.

**Q.** How did the AC50 turn out when `COc1ccc(OC)c(N=Nc2c(O)ccc3ccccc23)c1` was run?
**A.** The AC50 was 20 µM (active).

**Q.** How did the outcome turn out when `O=C1OC[C@H](Cc2cccc(O)c2)[C@H]1Cc1cccc(O)c1` was run?
**A.** The outcome was “inactive”.

**Q.** How did the outcome turn out when `O=C1c2ccccc2C(=O)c2c(O)ccc(O)c21` was run?
**A.** The outcome was “inactive”.

**Q.** `c1ccc(Oc2ccccc2)cc1` was tested. Which outcome did it give?
**A.** Its outcome is “inactive”.

**Q.** Which AC50 does the source give for `CCCCN(CCCC)C(=O)N(CCCC)CCCC` here?
**A.** Its AC50 is 10.1 µM (active).

**Q.** With `COc1ccc(CCN2CCC(Nc3nc4ccccc4n3Cc3ccc(F)cc3)CC2)cc1` as the compound, how does the AC50 read?
**A.** Its AC50 is 7.78 µM (active).

**Q.** With `CC=Cc1ccc(OCC)c(O)c1` as the compound, how does the outcome read?
**A.** The outcome was “inactive”.

**Q.** Which AC50 does the source give for `CC(=O)Nc1ccc(C(=O)CCl)cc1` here?
**A.** Its AC50 is 32.5 µM (active).

**Q.** For `CCC(C)c1cc([N+](=O)[O-])cc([N+](=O)[O-])c1OC(=O)OC(C)C` (stereo not drawn), which AC50 is on record?
**A.** Its AC50 is 27.7 µM (active).

**Q.** With `CCN(CC)C(=O)N(CC)CC` as the compound, how does the outcome read?
**A.** The outcome was “inactive”.

**Q.** `Oc1c(Cl)cc(Cl)c(Cl)c1Cc1c(O)c(Cl)cc(Cl)c1Cl` was tested. Which AC50 did it give?
**A.** Its AC50 is 1.32 µM (active).

**Q.** With `C=C(C)[C@H]1CC=C(C)C(=O)C1` as the compound, how does the outcome read?
**A.** Its outcome is “inactive”.

**Q.** For `CC(C=O)Cc1ccc(C(C)(C)C)cc1` (stereo not drawn), which outcome is on record?
**A.** Its outcome is “inactive”.

**Q.** With `CC(C)(N=C=O)c1cccc(C(C)(C)N=C=O)c1` as the compound, how does the outcome read?
**A.** Its outcome is “inactive”.

**Q.** `Clc1cc(Cl)c(-c2c(Cl)c(Cl)cc(Cl)c2Cl)cc1Cl` was tested. Which outcome did it give?
**A.** Its outcome is “inactive”.

**Q.** Which outcome does the source give for `CN(c1nccc(=O)[nH]1)C1CCN(c2nc3ccccc3n2Cc2ccc(F)cc2)CC1` here?
**A.** Its outcome is “inactive”.

**Q.** Which outcome does the source give for `C=C(C)C(=O)OCCOCCOCCOCCOC(=O)C(=C)C` here?
**A.** Its outcome is “inactive”.

**Q.** With `CCCCCC(C=O)=Cc1ccccc1` as the compound, how does the outcome read?
**A.** The outcome was “inactive”.

**Q.** Which outcome does the source give for `O=C1OC2(c3ccccc31)c1ccc(O)c(Br)c1Oc1c2ccc(O)c1Br` here?
**A.** Its outcome is “inactive”.

**Q.** How did the outcome turn out when `C=C(C)C(=O)OCCOCCOCCOC(=O)C(=C)C` was run?
**A.** The outcome was “inactive”.

**Q.** With `c1ccc2cc(Nc3ccc(Nc4ccc5ccccc5c4)cc3)ccc2c1` as the compound, how does the outcome read?
**A.** The outcome was “inactive”.

**Q.** For `CCCCCCCCCCCCCCCC(=O)OC/C=C(C)/C=C/C=C(C)/C=C/C1=C(C)CCCC1(C)C`, which outcome is on record?
**A.** The outcome was “inactive”.

**Q.** Which outcome does the source give for `Cc1cc(CCC(=O)OCCOCCOCCOC(=O)CCc2cc(C)c(O)c(C(C)(C)C)c2)cc(C(C)(C)C)c1O` here?
**A.** Its outcome is “inactive”.

**Q.** For `c1ccc(CCc2ccccc2)cc1`, which AC50 is on record?
**A.** The AC50 was 30.4 µM (active).

**Q.** How did the outcome turn out when `COc1cc(Cl)c(OC)cc1N` was run?
**A.** Its outcome is “inactive”.

**Q.** Which AC50 does the source give for `CN(C)C(=S)SC(=S)N(C)C` here?
**A.** The AC50 was 31.9 µM (active).

**Q.** With `CC(=O)C1(C)CC2=C(CCCC2(C)C)CC1C` (stereo not drawn) as the compound, how does the AC50 read?
**A.** Its AC50 is 29.3 µM (active).

**Q.** How did the outcome turn out when `CN(C)C(=O)Nc1ccc(Oc2ccc(Cl)cc2)cc1` was run?
**A.** Its outcome is “inactive”.

**Q.** Which outcome does the source give for `CS(=O)(=O)c1ccc(C2=C(c3ccccc3)C(=O)OC2)cc1` here?
**A.** Its outcome is “inactive”.

**Q.** With `C=C(C)C(=O)OCC(CC)(COC(=O)C(=C)C)COC(=O)C(=C)C` as the compound, how does the AC50 read?
**A.** The AC50 was 29.4 µM (active).

**Q.** `CC(C)(C)CC(C)(C)c1ccc(OCCOCC[N+](C)(C)Cc2ccccc2)cc1` was tested. Which AC50 did it give?
**A.** Its AC50 is 8.49 µM (active).

**Q.** For `IC(I)I`, which outcome is on record?
**A.** The outcome was “inactive”.

**Q.** With `C1=CC2C3C=CC(C3)C2C1` (stereo not drawn) as the compound, how does the outcome read?
**A.** Its outcome is “inactive”.
